# An excerpt weighted towards active compounds, which were near 2.9% of everything screened.
# KDM5B inhibitor: KDM5B demethylase inhibition | Q9UGL1 | KDM5B demethylase, FDH-coupled NADH fluorescence (FDH is formaldehyde dehydrogenase) | Potency, µM (top dose mostly 57.7 µM), usual class: inhibitors | 220,000 tested, 2.6% active | AID 1347165; further: potency means the concentration at half of the fitted maximal effect; 0% is about no effect; nearly all actives have a fitted effect of over 70% in size
# Target sequence (Q9UGL1 whole entry, looked up): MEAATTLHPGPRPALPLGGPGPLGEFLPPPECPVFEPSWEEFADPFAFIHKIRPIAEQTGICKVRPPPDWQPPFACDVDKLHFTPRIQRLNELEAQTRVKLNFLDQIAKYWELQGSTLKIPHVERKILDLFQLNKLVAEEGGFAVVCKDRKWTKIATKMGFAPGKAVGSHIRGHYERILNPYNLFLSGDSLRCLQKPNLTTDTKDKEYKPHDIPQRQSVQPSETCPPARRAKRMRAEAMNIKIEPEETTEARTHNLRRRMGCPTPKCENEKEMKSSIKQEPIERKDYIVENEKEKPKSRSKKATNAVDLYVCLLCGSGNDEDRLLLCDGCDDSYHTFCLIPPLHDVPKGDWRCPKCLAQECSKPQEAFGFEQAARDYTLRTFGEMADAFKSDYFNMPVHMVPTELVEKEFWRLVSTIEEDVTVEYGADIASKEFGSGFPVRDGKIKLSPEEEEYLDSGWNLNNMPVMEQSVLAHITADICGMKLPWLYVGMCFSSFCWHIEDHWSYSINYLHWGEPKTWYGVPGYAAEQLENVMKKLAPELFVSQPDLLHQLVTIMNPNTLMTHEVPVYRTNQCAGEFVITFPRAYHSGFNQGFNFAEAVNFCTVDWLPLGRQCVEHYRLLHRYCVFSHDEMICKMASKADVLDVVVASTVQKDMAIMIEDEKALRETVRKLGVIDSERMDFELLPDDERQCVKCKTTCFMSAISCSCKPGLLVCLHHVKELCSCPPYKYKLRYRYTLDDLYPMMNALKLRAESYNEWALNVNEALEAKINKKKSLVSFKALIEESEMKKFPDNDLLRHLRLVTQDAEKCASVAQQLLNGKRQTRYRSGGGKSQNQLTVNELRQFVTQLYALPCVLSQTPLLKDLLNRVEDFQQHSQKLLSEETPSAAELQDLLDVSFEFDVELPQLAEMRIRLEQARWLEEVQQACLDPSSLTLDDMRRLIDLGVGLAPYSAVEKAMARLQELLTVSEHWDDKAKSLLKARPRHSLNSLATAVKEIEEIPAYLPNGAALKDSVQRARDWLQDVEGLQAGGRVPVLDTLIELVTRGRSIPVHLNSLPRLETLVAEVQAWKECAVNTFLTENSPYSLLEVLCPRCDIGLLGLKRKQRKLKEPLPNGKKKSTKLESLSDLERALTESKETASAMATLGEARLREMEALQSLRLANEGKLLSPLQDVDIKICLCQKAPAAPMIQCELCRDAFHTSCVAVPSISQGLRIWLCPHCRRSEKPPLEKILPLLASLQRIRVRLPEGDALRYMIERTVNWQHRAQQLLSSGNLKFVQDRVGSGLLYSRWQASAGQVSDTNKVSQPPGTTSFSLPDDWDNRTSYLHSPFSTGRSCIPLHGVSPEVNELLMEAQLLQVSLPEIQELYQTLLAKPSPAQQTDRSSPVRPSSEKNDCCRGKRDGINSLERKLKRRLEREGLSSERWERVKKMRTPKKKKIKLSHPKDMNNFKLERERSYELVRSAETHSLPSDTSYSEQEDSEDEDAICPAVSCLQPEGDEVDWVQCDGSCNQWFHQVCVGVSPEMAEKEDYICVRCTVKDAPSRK
#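 Coupled FDH/NAD⁺ fluorescence readout. KDM5BΔAP 200 nM final; compound titration, 10 min RT preincubation; substrate mix 12.5 µM H3K4me3, 25 µM 2-OG, 50 µM Fe(II), 100 µM ascorbate, 0.25 mM NAD⁺, 0.25 U/mL FDH; ΔRFU over 30 min.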
# SNCA expr inhib: inhibitors of alpha-synuclein (SNCA) gene expression | HEK-293 SNCA-luciferase knock-in, luminescence, 24 h | Potency, µM (top dose mostly 57.2 µM), for the others: at the top dose activity change, negative = inhibition, hits mostly inhibitors | 140,000 tested, 0.17% active;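 further: potency means the concentration at half of the fitted maximal effect; plate controls were DMSO cells for no effect and cell-free wells for full effect; nearly all actives have a fitted effect of over 45% in size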
# IP6K1 inhibitor: IP6K1 kinase inhibition | Q92551 | IP6K1 kinase, ADP-Glo luminescence, 2 h; active compounds read low | activity change, % (series mostly up to about 58 µM) | 140,000 tested, 0.81% active | AID 1645851; in the data active means activity change below about -25%; further: on the % scale 0 is the no-effect control and ±100 the full control effect
#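 ADP-Glo luminescence measures ADP made by human IP6K1 during a 2 h RT reaction with ATP/IP6 (mix at 1.3 mM/130 uM); top library doses 57.5 and 19.1 uM final.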
# SNCA viab count: cell viability loss counter-screen. Potency, µM (top dose mostly 57.1 µM), for the others: top-dose activity change, negative = cytotoxicity, actives largely listed as cytotoxic. 150,000 tested, 0.12% active. HEK-293-SNCA-luc viability, GF-AFC fluorescence, 24 h. AID 1671193;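 further: potency means the concentration at half of the fitted maximal effect; 0% = DMSO-treated cells and -100% = medium-only wells without cells; nearly all actives have a fitted effect of over 30% in size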
#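 Cytotoxicity counterscreen: after 24 h compound treatment of genome-edited SNCA-luciferase HEK-293 cells, live-cell protease substrate GF-AFC read by fluorescence after 30 min; activity scaled between DMSO (0%) and medium-only (-100%), curves Hill-fitted.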
# Starred values were filed as active, the others as inactive; i = inactive; ? = inconclusive; . = not tested or not shown; [ ] = dose if it differs, or a comment. Unless noted, the call rests on the fitted dose curve; in most records, active means well fitted curve in the direction sought with a large enough effect; inconclusive means small, poorly fitted or top-dose-only effect, or another doubt; inactive means no such curve, though single readings can be large; an effect the other way counts as inactive or inconclusive.
SMILES,KDM5B inhibitor,SNCA expr inhib,IP6K1 inhibitor,SNCA viab count
CCN1CCN(C(=O)Cn2c(C)ccc(NC(=O)Nc3ccc(C)cc3)c2=O)CC1,?,14%,-7,1%
CCc1cccc(NC(=O)Cn2c(=O)n(Cc3ccccc3)c(=O)c3c(C)c(C(=O)N(C)C)sc32)c1,i,13µM*,-13,-13%
Cc1noc2c(NC(C)C)cc(-c3cccs3)nc12,i,-5%[87.6 µM],-24,2%[87.6 µM]
FC(F)(F)c1cccc(-c2noc(-c3ccc(NCCN4CCOCC4)nc3)n2)c1,?,?,14,-25%
Cc1noc(-c2ccc3c(c2)OCO3)c1C(=O)NCCc1cccc(Cl)c1,28µM*,43%,15,7%
O=C1CSc2ccc(C(=O)Nc3ccc(OC(F)F)cc3)cc2N1,i,.,.,.
COc1ccc(-c2nccn3cc(C(=O)NCCc4ccccn4)nc23)cc1,25µM*,-5%,16,-3%
CCCNC(=O)N1CCN2C(=O)c3cc(-c4cccc(C(F)(F)F)c4)ccc3NC(=O)[C@@H]2C1,32µM*,-22%,2,-9%
O=C(/C=C/c1ccccc1)N1CCC(C(=O)N2CCN(Cc3cccc(C(F)(F)F)c3)CC2)CC1,i,.,.,.
N#Cc1ccccc1-c1ccc(-c2cn(Cc3nnc4ccccn34)nn2)o1,28µM*,-21%,-6,4%
O=C(Cc1c[nH]c2ncc(-c3ccncc3)cc12)N1CCOCC1,i,14%[87.6 µM],-3,2%[87.6 µM]
CSc1ccc(-c2cccc(C(=O)NCC(=O)N3CCCCC3)c2)cc1,.,62%,8,-3%
O=C(NC1CCN(Cc2cccc(C(F)(F)F)c2)CC1)C1CCC1,i,.,.,.
CC1CC(NC(=O)C2CCC2)CC(C)(C)C1 (centres undefined),i,.,.,.
CCOc1ccc(NC(=O)CSc2nc(-c3ccc(OC)cc3)nc3c2Cc2c(CO)cnc(C)c2O3)cc1,i,11%,14,14%
Cc1noc(-c2cccs2)c1C(=O)NC1CCc2ccccc21 (centres undefined),28µM*,3%,-13,-1%
Cc1cc(N2CCC3(CCCN(CC4CCC4)C3=O)C2)nc2ccccc12 (centres undefined),28µM*,?,4,?
C#CCNC(=O)c1nc(-c2ccc(Cl)cc2Cl)c2ccccn12,89µM*,?,10,-13%
CN(Cc1cccc(N2CCN(C(=O)c3c(Cl)cccc3Cl)CC2)c1)[S+](C)(=O)[O-],.,.,4,.
O=C(CCC[C@H]1NC[C@@H]2CC1CN(Cc1ccccc1)C2)N1CCCCC1,i,-18%,4,3%
COc1ccc(-c2ccc3nnc(CNC(=O)c4ccc(C#N)cc4)n3n2)cc1,i,1%,-10,-7%
Cc1nc2c(NC3CCN(C(=O)c4cccn4C)CC3)cccn2n1,32µM*,3%,12,1%
O=C(Cc1cccs1)N1CCCN(CCc2ccccc2)c2ccccc21,22µM*,-11%,-4,2%
Cc1cccc(C(=O)Nc2ccc(S(=O)(=O)N(Cc3ccccc3)c3ccccc3)cc2)c1,?,20%,-11,5%
Cc1ccc(C(=O)Nc2cc(-c3ccncc3)nn2C)cc1,.,-5%[87.6 µM],2,-6%[87.6 µM]
SMILES,KDM5B inhibitor,SNCA expr inhib,IP6K1 inhibitor,SNCA viab count
CCN(CC)C(=O)N1CCCCC1c1nc(CCOc2ccc(F)cc2)no1 (centres undefined),.,0%,-4,1%
CCC(O)c1cc2n(n1)CCN(C(=O)c1nc(N)nc3c1CCCC3)C2 (centres undefined),28µM*,-4%,11,-7%
O=C(NC1CCCCC1)C1CCN(CCCc2nc3ccccc3o2)CC1,i,.,.,.
CNc1cc(C)nc(N2C[C@H]3CN(C(=O)N(C)C)C[C@@]3(C(=O)O)C2)n1,22µM*,27%,11,0%
Fc1cccc(Nc2ncc(-c3cncnc3)c3c2OCC3)c1,.,12%[87.6 µM],-11,3%[87.6 µM]
c1c[nH]c(-c2nc3ccncc3[nH]2)c1,32µM*,0%[87.6 µM],1,0%[87.6 µM]
CC(CCc1ccccc1)NC(=O)C(=O)NCc1n[nH]c(=O)c2ccccc12 (centres undefined),i,.,.,.
O=C(CCc1ncc(-c2ccc(F)cc2)o1)Nc1cccc(C(=O)NC2CC2)c1,i,.,.,.
Cn1ncc2c(C(=O)NCC#N)cc(-c3cccc(F)c3)nc21,.,.,20,.
Cc1ccc(NC(=O)C2CC(=O)N(c3n[nH]c4cccc(F)c34)C2)nc1 (centres undefined),i,1%,-10,-11%
CNC(=O)c1cc(C2CC2)nc2c1c(C1CCN(C(=O)c3cccc(OC)c3)C1)nn2C (centres undefined),.,.,1,.
CC(C)N1C(=O)C2(CCN(C(=O)Cc3c[nH]c4ccccc34)CC2)C1c1ccccc1 (centres undefined),.,?,4,-20%
COCCNC(=O)c1cc(-c2cnn(Cc3ccccc3)c2)cc2ncn(C)c12,35µM*,-1%[87.6 µM],10,2%[87.6 µM]
CC1CCN(CCNC(=O)c2ccc(Cn3c(SCc4ccccc4)nc4cccnc43)cc2)CC1,?,5%,23,10µM*
c1ccc(CN2CCNc3cc(-c4cccnc4)ncc3C2)cc1,32µM*,32%[87.6 µM],-20,-9%[87.6 µM]
O=C(c1cc(CN2CCOCC2)on1)N1CCc2c(nc3cc(-c4ccccc4)[nH]n3c2=O)C1,28µM*,-1%,0,-1%
COc1cccc([S+](=O)([O-])N2CCC(c3nnc4n3C(C(=O)O)CC4)CC2)c1 (centres undefined),79µM*,-12%,-5,3%
O=C(Cc1c[nH]c2ncc(-c3ccsc3)cc12)N1CCOCC1,32µM*,0%[87.6 µM],-14,6%[87.6 µM]
O=c1c2nc(-c3ccsc3)ccc2ncn1-c1ccccc1,40µM*,137%[87.6 µM],3,11%[87.6 µM]
O=C(c1cc[nH]c(=O)c1)N1C[C@@H](COCC2CC2)[C@H](c2ccccn2)C1,28µM*,-5%,6,5%
COc1cccc(CCC(=O)NCc2nnc3ccc(-c4ccccc4)nn23)c1,i,-20%,6,-3%
O=C(NC1CCCCCC1)C1CC(c2cccc(F)c2)=NO1 (centres undefined),i,.,.,.
CCCN(C)C(=O)CC1COc2ccc(C(=O)NCCOC)cc2N1C (centres undefined),32µM*,-6%,27,-8%
COCc1nc2nc(-c3ccccc3)c(-c3ccc(OC)cc3)cc2n1C,32µM*,9%[87.6 µM],10,1%[87.6 µM]
Cc1ccc(C(=O)NCc2nnc3cc(-c4nc(C5CC5)no4)ccn23)cc1C,28µM*,?,13,-11%

# Screening data (PubChem BioAssay)
